Test results taken from PubChem BioAssay (Tox21).
Inconclusive results are not listed. Active and inactive are the calls of the source. Unless noted, calls come from the whole dose curve; as a rule, active = well fitted curve in the direction sought with a large enough effect in the repeat runs; inconclusive = weak or mixed curves; inactive = no such curve, though single readings can be large; an effect the other way counts as inactive or inconclusive.

Experiments:
[1] = qHTS assay for small molecules that induce genotoxicity in human embryonic kidney cells expressing luciferase-tagged ATAD5 (AID 651632); conditions: HEK293T ATAD5-luciferase induction, 16 h; series mostly up to 83.3 µM; note: nearly all actives have a fitted effect of over 15% in size
Summary of the method: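 Increased luciferase signal from ATAD5-tagged reporter cells indicates DNA-damage-driven ATAD5 induction. HEK293T cells are treated for 16 hr at 37C before detection with Amplite.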

[2] = qHTS assay for small molecule agonists of the p53 signaling pathway - cell viability (AID 651633; calls by dose curve;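 note: p53RE-bla HCT reporter cells with a stable beta-lactamase p53 reporter; nearly all actives have a fitted effect of over 30% in size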); conditions: p53RE-bla HCT-116 viability, ATP luminescence, 16 h; series mostly up to 83.3 µM
Summary of the method: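 p53RE-bla cells, seeded at 4,000 per well and rested 5 h at 37 C/5% CO2, received compounds in DMSO for 16 h at 37 C. CellTiter-Glo was then added, and luminescence was read after 30 min at room temperature to gauge cytotoxicity.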

[3] = qHTS assay for small molecules that induce genotoxicity in human embryonic kidney cells expressing luciferase-tagged ATAD5 - cell viability (AID 651634; calls by dose curve; note: nearly all actives have a fitted effect of over 25% in size); conditions: HEK293T ATAD5-luc cells viability, CellTiter-Fluor, 15.5 h; series mostly up to 83.3 µM
Summary of the method: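 Cytotoxicity counterscreen in HEK293T cells bearing an ATAD5-luciferase reporter: live-cell protease activity measured by CellTiter-Fluor fluorescence after 15.5 hr compound exposure.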

[4] = qHTS assay for small molecule disruptors of the mitochondrial membrane potential - cell viability (AID 720634; calls by dose curve;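 note: human HepG2 liver cancer cells; nearly all actives have a fitted effect of over 20% in size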); conditions: HepG2 viability, ATP luminescence (CellTiter-Glo), 1 h; series mostly up to 83.2 µM
Summary of the method: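 After overnight attachment at 37 C, HepG2 cells received compound or DMSO vehicle for 1 hr. Viability is then taken from ATP-driven luminescence following a 30 min room-temperature CellTiter-Glo step.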

[5] = qHTS assay to test for compound auto fluorescence at 590 nm (red) in HepG2 cells (AID 720674); conditions: HepG2 autofluorescence, red 540/590 nm, 1 h; series mostly up to 91.3 µM
Summary of the method: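 Intrinsic compound fluorescence in the red window (Ex/Em 540/590 nm) is measured in attached HepG2 cells exposed for 1 hr, DMSO vehicle as baseline, benchmarked to Rose Bengal sodium.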

[6] = qHTS assay to test for compound auto fluorescence at 535 nm (green) in HepG2 cells (AID 720675); conditions: green autofluorescence 485/535 nm, 1 h; series mostly up to 91.3 µM
[7] = qHTS assay to test for compound auto fluorescence at 460 nm (blue) in HEK293 cells (AID 720678); conditions: blue autofluorescence 405/460 nm; series mostly up to 91.3 µM
Summary of the method: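 Auto fluorescence in the blue band was quantified as triamterene equivalency. HEK293 cells were seeded at 2,000/well, dosed after a 4-5 hr attachment, and kept overnight at 37C before the 405/460 nm reading.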

[8] = qHTS assay to test for compound auto fluorescence at 590 nm (red) in HEK293 cells (AID 720679); conditions: red autofluorescence 540/590 nm; series mostly up to 91.3 µM
Summary of the method: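 Autofluorescence equivalency to Rose Bengal sodium, 540/590nm, in HEK293 cells exposed overnight to 23 nL compound per well.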

[9] = qHTS assay to test for compound auto fluorescence at 535 nm (green) in HEK293 cells (AID 720680); conditions: green autofluorescence 485/535 nm; series mostly up to 91.3 µM
[10] = qHTS assay to test for compound auto fluorescence at 460 nm (blue) in HEK293 cell free culture (AID 720681); conditions: cell-free medium, autofluorescence 405/460 nm (blue); series mostly up to 91.3 µM
Summary of the method: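 Test compounds were pinned into cell-free culture medium (DMEM with 10% FBS) and fluorescence was read directly at Ex/Em 405/460 nm. Signals were expressed as fluorescence equivalents of triamterene, with DMSO vehicle as control.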

[11] = qHTS assay to test for compound auto fluorescence at 535 nm (green) in HEK293 cell free culture (AID 720682); conditions: cell-free medium, green autofluorescence 485/535 nm; series mostly up to 91.3 µM
Summary of the method: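 Compounds were pin-transferred into cell-free DMEM with 10% FBS, and green fluorescence was read at excitation 485 nm and emission 535 nm. Intensities were expressed as fluorescein-equivalent values.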

[12] = qHTS assay to test for compound auto fluorescence at 590 nm (red) in HEK293 cell free culture (AID 720683); conditions: cell-free medium autofluorescence, Ex540/Em590 red; series mostly up to 91.3 µM
Summary of the method: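 Tox21 10K library compounds were pinned into cell-free DMEM with 10% FBS and fluorescence was read at excitation 540 nm. Activity is expressed as Rose Bengal sodium equivalency.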

[13] = qHTS assay to test for compound auto fluorescence at 590 nm (red) in HepG2 cell free culture (AID 720684); conditions: cell-free medium autofluorescence, red 540/590 nm; series mostly up to 91.3 µM
Summary of the method: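 Red fluorescence (540 nm excitation, 590 nm emission) was measured after compound transfer into cell-free MEM supplemented with 10% FBS. Values are equivalencies against Rose Bengal sodium.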

[14] = qHTS assay to test for compound auto fluorescence at 460 nm (blue) in HepG2 cell free culture (AID 720685); conditions: Cell-free culture medium, blue autofluorescence 405/460 nm; series mostly up to 91.3 µM
Summary of the method: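 Compound (23 nL) or DMSO pinned into cell-free MEM with 10% FBS; blue fluorescence read at 405/460 nm excitation/emission, expressed as auto-fluorescence equivalency to triamterene.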

[15] = qHTS assay to test for compound auto fluorescence at 535 nm (green) in HepG2 cell free culture (AID 720686); conditions: Cell-free medium, green autofluorescence 485/535 nm; series mostly up to 91.3 µM
[16] = qHTS assay to test for compound auto fluorescence at 460 nm (blue) in HepG2 cells (AID 720687); conditions: autofluorescence 405/460 nm, 1 h; series mostly up to 91.3 µM
Summary of the method: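 Cells (2,000/well in MEM with 10% FBS) attached overnight at 37 C, then were exposed to compound or DMSO for 1 hr at 37 C, 5% CO2. Fluorescence read at Ex/Em 405/460 nm, expressed as triamterene-equivalent signal.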

[17] = target: Glucocorticoid receptor (Homo sapiens) (UniProt P04150); experiment: qHTS assay to identify small molecule agonists of the glucocorticoid receptor (GR) signaling pathway (AID 720691; active = well fitted activation curve with a large enough effect in the signal ratio in the repeat runs, not every such curve was filed as active; the % refers to the signal ratio); conditions: GR-bla HeLa, beta-lactamase reporter ratio, 18 h; series mostly up to 62.4 µM
Chain of Glucocorticoid receptor (Homo sapiens) (P04150 whole entry, looked up): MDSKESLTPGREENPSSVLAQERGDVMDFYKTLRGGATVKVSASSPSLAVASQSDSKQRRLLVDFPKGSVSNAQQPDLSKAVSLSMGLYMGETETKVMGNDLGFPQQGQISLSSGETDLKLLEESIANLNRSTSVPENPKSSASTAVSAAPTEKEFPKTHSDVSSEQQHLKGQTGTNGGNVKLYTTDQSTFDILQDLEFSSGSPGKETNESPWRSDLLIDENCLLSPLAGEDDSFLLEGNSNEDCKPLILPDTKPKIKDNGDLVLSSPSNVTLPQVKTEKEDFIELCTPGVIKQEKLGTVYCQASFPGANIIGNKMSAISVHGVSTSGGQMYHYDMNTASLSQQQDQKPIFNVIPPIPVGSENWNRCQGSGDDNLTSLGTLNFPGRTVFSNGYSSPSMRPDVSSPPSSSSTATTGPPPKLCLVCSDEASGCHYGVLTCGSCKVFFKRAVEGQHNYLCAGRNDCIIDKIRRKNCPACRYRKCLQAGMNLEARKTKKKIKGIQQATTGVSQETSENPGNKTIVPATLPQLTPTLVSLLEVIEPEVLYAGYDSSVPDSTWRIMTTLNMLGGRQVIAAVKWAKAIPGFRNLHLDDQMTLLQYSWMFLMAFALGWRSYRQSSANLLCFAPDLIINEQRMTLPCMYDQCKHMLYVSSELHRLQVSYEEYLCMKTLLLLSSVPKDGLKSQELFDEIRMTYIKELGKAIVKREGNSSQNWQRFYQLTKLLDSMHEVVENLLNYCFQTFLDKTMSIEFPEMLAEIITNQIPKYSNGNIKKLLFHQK
Summary of the method: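 Agonist mode in a HeLa line carrying a GRE-controlled beta-lactamase reporter. Compounds act for 18 h at 37 C before a 2 h room-temperature FRET substrate step and fluorescence reading.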

[18] = target: Glucocorticoid receptor (Homo sapiens) (UniProt P04150); experiment: qHTS assay to identify small molecule antagonists of the glucocorticoid receptor (GR) signaling pathway (AID 720692; active = well fitted inhibition curve with a large enough effect in the signal ratio in the repeat runs, not every such curve was filed as active; the % refers to the signal ratio); conditions: GR-bla HeLa, beta-lactamase FRET ratio, dexamethasone-stimulated, 18 h; series mostly up to 58.5 µM
Summary of the method: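 Cells plated, rested 4 h at 37 C/5% CO2; compounds in DMSO pin-transferred; dexamethasone added to 5 nM final; 18 h at 37 C; B/G FRET substrate added, 2 h room temperature; fluorescence measured.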

[19] = qHTS assay for small molecule disruptors of the mitochondrial membrane potential (AID 720635); conditions: HepG2 mitochondrial membrane potential, Mito-MPS dye ratio; series mostly up to 83.2 µM
Summary of the method: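 HepG2 cells (2,000/well) attached overnight at 37C, then took compound for 1 hr at 37C, 5% CO2. Mito-MPS dye was added for 30 min; fluorescence was read at 490/535 nm (monomers) and 540/590 nm (aggregates).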
% is set by controls: 0 for no effect and ±100 for the full control effect.

Cl[Si](Cl)(c1ccccc1)c1ccccc1
inactive: Potency [1] | Potency [2] | Potency [3] | Potency [4] | Potency [5] | Potency [6] | Potency [7] | Potency [8] | Potency [9] | Potency [10] | Potency [11] | Potency [12] | Potency [13] | Potency [14] | Potency [15] | Potency [16] | Potency [17]

C=C(C)C(=O)OCCCCCCCCCC
inactive: Potency [1] | Potency [2] | Potency [3] | Potency [4] | Potency [5] | Potency [6] | Potency [7] | Potency [8] | Potency [9] | Potency [10] | Potency [11] | Potency [12] | Potency [14] | Potency [15] | Potency [16] | Potency [17]

Cc1c(C)c2c(c(C)c1OC(=O)c1cccnc1)CC[C@@](C)(CCC[C@H](C)CCC[C@H](C)CCCC(C)C)O2
inactive: Potency [1] | Potency [2] | Potency [3] | Potency [4] | Potency [5] | Potency [6] | Potency [7] | Potency [9] | Potency [10] | Potency [11] | Potency [12] | Potency [13] | Potency [14] | Potency [15] | Potency [16]

CC1(C)CCC[C@]2(C)[C@H]3CCO[C@]3(C)CC[C@@H]12
inactive: Potency [1] | Potency [2] | Potency [3] | Potency [4] | Potency [5] | Potency [6] | Potency [7] | Potency [8] | Potency [9] | Potency [10] | Potency [11] | Potency [12] | Potency [13] | Potency [14] | Potency [15] | Potency [16] | Potency [17]

S=c1nccc[nH]1
inactive: Potency [1] | Potency [2] | Potency [3] | Potency [4] | Potency [5] | Potency [6] | Potency [7] | Potency [8] | Potency [9] | Potency [10] | Potency [11] | Potency [12] | Potency [14] | Potency [15] | Potency [16]

CCc1cccc(CC)c1NC(=O)CN(CC(=O)O)CC(=O)O
inactive: Potency [1] | Potency [2] | Potency [3] | Potency [4] | fluorescence, relative to Rose Bengal [5] 0.215% [at 18.6 µM] | fluorescence, % of fluorescein control [6] -0.0501% [at 18.6 µM] | fluorescence, % of triamterene [7] -0.194% [at 18.6 µM] | fluorescence, % of fluorescent control [8] -0.732% [at 18.6 µM] | fluorescence, % of fluorescein [9] 0.0114% [at 18.6 µM] | fluorescence, % of fluorescent control [10] 0.0332% [at 18.6 µM] | activity change [11] 0.0655% [at 18.6 µM, stronger effect = higher value] | fluorescence, % of fluorescent control [12] 0.184% [at 18.6 µM] | fluorescence, % of Rose Bengal [13] -0.249% [at 18.6 µM] | fluorescence, % of fluorescent control [14] -0.0593% [at 18.6 µM] | fluorescence, % of fluorescein control [15] 0.0075% [at 18.6 µM] | fluorescence, % of fluorescent control [16] 0.148% [at 18.6 µM] | Potency [17] | Potency [18]

Nc1nc(N)nc(-c2cc(Cl)ccc2Cl)n1
inactive: Potency [1] | Potency [2] | Potency [3] | Potency [4] | Potency [19] | Potency [5] | Potency [6] | Potency [7] | Potency [9] | Potency [10] | Potency [11] | Potency [12] | Potency [13] | Potency [15] | Potency [16] | Potency [17] | Potency [18]
